# According to PubChem BioAssay (EPA / NIEHS):
# Inconclusive results are not listed. The source made the active and inactive calls. The calls were made as follows, unless noted: active = hit-call score of the fitted dose curve at least 0.9, where 1 is the maximum; inactive = score below 0.9.
# How the values were obtained:
# [1] = CCTE_Shafer_MEA_acute_spike_number: CCTE's Neural Acute Assay for Total Number of Spikes, Shafer Lab (AID 2284008);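 as to AC50: curve fitted for decrease in spike count so AC50 reflects inhibitors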
# In short: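 Primary rat cortical neurons on 16-electrode MEA wells; on DIV 13 or 15, 40-min baseline then 40-min recording with compound (0.03-40 uM) at 37 C. Spikes detected at 8x rms noise; percent change versus baseline, DMSO as negative control.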
# [2] = CCTE_Shafer_MEA_acute_firing_rate_mean: CCTE's Neural Acute Assay for Mean Firing Rate, Shafer Lab (AID 2284009);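 also: analyzed for loss of signal so actives lower firing rate relative to DMSO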
# In short: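 Spontaneous spiking of primary rat cortical networks, DIV 13/15, 37 C. Compound 0.03-40 uM, n ≥3 wells; 40 min baseline vs 40 min treated. Endpoint fitted in loss-of-signal direction against DMSO.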
# [3] = CCTE_Harrill_HTTr_Viability_MCF7: CCTE's 6-hour Cell Viability Assessment for the High-Throughput Transcriptomics (HTTr) Platform, in MCF-7 cells cultured in DMEM + 10% fetal bovine serum, Harrill Lab (AID 2284010)
# In short: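 Propidium iodide exclusion, imaged by high-content analysis, gauged viability after a six-hour exposure across eight concentrations. Cells were MCF-7 grown in DMEM with 10% fetal bovine serum; fits run in both directions against DMSO.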
# [4] = CCTE_Harrill_HTTr_Apoptosis_MCF7: CCTE's 6-hour Apoptosis Assessment for the High-Throughput Transcriptomics (HTTr) Platform, in MCF-7 cells cultured in DMEM + 10% fetal bovine serum, Harrill Lab (AID 2284011)
# In short: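 MCF-7 cells in DMEM + 10% fetal bovine serum were exposed to chemicals for 6 hours over an eight-point dilution series. Caspase-3/7 activation was imaged by high content imaging with CellEvent Caspase 3/7 Green; bidirectional fitting used DMSO as baseline.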
# [5] = CCTE_Shafer_MEA_acute_burst_number: CCTE's Neural Acute Assay for Single-Electrode Bursts, Shafer Lab (AID 2284013)
# In short: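 Burst totals were derived with adaptive spike detection (8x rms threshold) on filtered signals from rat cortical cultures; change relative to pre-treatment baseline after 40-min compound exposure (0.03-40 uM) was fitted in the negative direction against DMSO.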
# [6] = target: Nucleoli Translocation, AR (gene 367) (UniProt P10275); experiment: UPITT_HCI_U2OS_AR_TIF2_Nucleoli_Antagonist: University of Pittsburgh U2OS Androgen Receptor-Transcriptional Intermediary Factor 2 (AR-TIF2) Antagonism High Content Imaging Assay for Nucleoli Translocation (AID 2283997; active = hit-call score of the fitted dose curve at least 0.9, where 1 is the maximum)
# Chain of Nucleoli Translocation, AR (gene 367) (P10275 whole entry, looked up, the tested form may be a part): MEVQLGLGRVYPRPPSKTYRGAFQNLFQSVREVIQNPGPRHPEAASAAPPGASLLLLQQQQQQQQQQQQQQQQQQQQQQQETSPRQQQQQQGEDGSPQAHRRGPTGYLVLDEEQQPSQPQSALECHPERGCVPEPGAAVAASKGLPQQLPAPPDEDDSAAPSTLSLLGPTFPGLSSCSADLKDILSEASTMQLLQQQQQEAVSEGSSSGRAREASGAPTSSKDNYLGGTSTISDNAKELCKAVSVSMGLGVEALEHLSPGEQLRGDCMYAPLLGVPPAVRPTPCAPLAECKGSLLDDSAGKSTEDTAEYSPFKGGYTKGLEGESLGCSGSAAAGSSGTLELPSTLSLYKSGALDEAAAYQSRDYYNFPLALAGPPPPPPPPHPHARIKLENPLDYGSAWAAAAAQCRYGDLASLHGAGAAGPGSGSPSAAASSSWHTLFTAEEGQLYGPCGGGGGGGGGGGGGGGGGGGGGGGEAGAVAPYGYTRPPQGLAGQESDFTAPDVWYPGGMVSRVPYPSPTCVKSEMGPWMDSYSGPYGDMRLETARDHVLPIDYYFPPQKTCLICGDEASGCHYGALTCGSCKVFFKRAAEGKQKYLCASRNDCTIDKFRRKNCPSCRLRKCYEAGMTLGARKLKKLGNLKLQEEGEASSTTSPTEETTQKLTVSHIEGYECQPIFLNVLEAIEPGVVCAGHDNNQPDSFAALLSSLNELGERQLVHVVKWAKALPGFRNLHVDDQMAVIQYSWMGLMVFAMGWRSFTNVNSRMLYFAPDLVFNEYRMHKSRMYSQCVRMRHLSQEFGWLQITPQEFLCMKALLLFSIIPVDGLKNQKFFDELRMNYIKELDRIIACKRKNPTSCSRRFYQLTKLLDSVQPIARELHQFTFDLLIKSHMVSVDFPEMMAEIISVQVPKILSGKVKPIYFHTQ
# In short: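 An antagonist-mode imaging screen: engineered U2OS (AR-RFP, TIF2-GFP) exposed to 20 uM compound, 0.2% DMSO. Activity reflects nucleolar red fluorescence change relative to DHT baseline.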
# [7] = target: Nucleoli Translocation, AR (gene 367) (UniProt P10275); experiment: UPITT_HCI_U2OS_AR_TIF2_Nucleoli_Agonist: University of Pittsburgh U2OS Androgen Receptor-Transcriptional Intermediary Factor 2 (AR-TIF2) Agonism High Content Imaging Assay for Nucleoli Translocation (AID 2283998; active = hit-call score of the fitted dose curve at least 0.9, where 1 is the maximum)
# In short: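 Cells express human AR fused to red fluorescent protein and TIF2 fused to GFP. Red fluorescence in the nucleolar region was quantified by high-content imaging and fitted as gain-of-signal against a DMSO baseline. Compounds were tested at 0.195 to 50 uM final (0.5% DMSO).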
# [8] = target: Ratio of Nucleoli Translocation and Cytoplasm, AR (gene 367) (UniProt P10275); experiment: UPITT_HCI_U2OS_AR_TIF2_Nucleoli_Cytoplasm_Ratio_Antagonist: University of Pittsburgh U2OS Androgen Receptor-Transcriptional Intermediary Factor 2 (AR-TIF2) Antagonism High Content Imaging Assay for Ratio of Nucleoli Translocation and Cytoplasm (AID 2283999; active = hit-call score of the fitted dose curve at least 0.9, where 1 is the maximum;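 also: antagonists lower the DHT-driven ratio of nucleolar to cytoplasmic red signal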)
# Chain of Ratio of Nucleoli Translocation and Cytoplasm, AR (gene 367) (P10275 whole entry, looked up): as the sequence (P10275 whole entry, looked up, the tested form may be a part) above
# In short: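 High-content imaging of red fluorescence ratio, nucleoli versus cytoplasm, in U2OS expressing AR-RFP and TIF2-GFP, fitted relative to DHT. Compounds tested once at 20 uM final, then 0.195 to 50 uM final in serial dilution.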
# [9] = target: Ratio of Nucleoli Translocation and Cytoplasm, AR (gene 367) (UniProt P10275); experiment: UPITT_HCI_U2OS_AR_TIF2_Nucleoli_Cytoplasm_Ratio_Agonist: University of Pittsburgh U2OS Androgen Receptor-Transcriptional Intermediary Factor 2 (AR-TIF2) Agonism High Content Imaging Assay for Ratio of Nucleoli Translocation and Cytoplasm (AID 2284000; active = hit-call score of the fitted dose curve at least 0.9, where 1 is the maximum;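 also: hits raise the red nucleolar to cytoplasm ratio above vehicle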)
# In short: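 Primary screen at 20 uM final (0.2% DMSO), then triplicate confirmation and dose-response from 0.195 to 50 uM final (0.5% DMSO). Cells: U2OS with AR-RFP and TIF2-GFP. Endpoint is the nucleoli/cytoplasm red-fluorescence ratio, gain-of-signal vs DMSO.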
# [10] = CCTE_Harrill_HTTr_CellCount_MCF7: CCTE's Cell Proliferation Assessment for the High-Throughput Transcriptomics (HTTr) Platform, Harrill Lab (AID 2284012; active = hit-call score of the fitted dose curve at least 0.9, where 1 is the maximum;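 also: cells exposed to compound for six hours; intended direction is loss of nuclei count meaning fewer cells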)
# In short: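 Cell count from high-content imaging of Hoechst-labeled nuclei serves as viability/growth readout. Chemicals were applied to MCF-7 cells in eight concentrations for six hours, with fitting in both directions relative to DMSO.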
# [11] = CCTE_Simmons_MITO_basal_resp_rate: CCTE's HepG2 Seahorse XF Respirometric Screening Assay at Basal Respiratory State, Simmons Lab (AID 2284001); details: actives raise or lower the signal
# In short: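 Readout is oxygen consumption rate after test compound injection, measured by Seahorse XF in HepG2 cells. Seven concentrations from 125 nM up to 100 uM final are tested, and activity in either direction is fitted against DMSO.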
# [12] = CCTE_Simmons_MITO_max_resp_rate: CCTE's HepG2 Seahorse XF Respirometric Screening Assay at Maximal Respiratory State [uncoupled], Simmons Lab (AID 2284002); details: actives raise or lower the signal
# In short: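 HepG2 oxygen consumption was read on a Seahorse XF96 after FCCP uncoupler injection, following test compound injection; 7 concentrations, 125 nM–100 uM final, three biological replicates. Bidirectional fitting against DMSO vehicle baseline.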
# [13] = CCTE_Simmons_MITO_inhib_resp_rate: CCTE's HepG2 Seahorse XF Respirometric Screening Assay at Inhibited Respiratory State [full ETC block], Simmons Lab (AID 2284006); details: actives raise or lower the signal
# In short: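 This endpoint is the respiration rate remaining after rotenone/antimycin A block, in HepG2 cells on a Seahorse XF96. Chemicals spanned 125 nM–100 uM final, in three biological replicates. OCR was read every 6 minutes for 72 minutes and compared with DMSO vehicle.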
# [14] = CCTE_Simmons_MITO_viability: CellTiter-Glo Viability Assessment for CCTE's HepG2 Seahorse XF Respirometric Screening Assay [post-hoc], Simmons Lab (AID 2284007; active = hit-call score of the fitted dose curve at least 0.9, where 1 is the maximum)
# In short: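 Luciferase-coupled ATP read-out after the Seahorse run: HepG2 cells treated 90 minutes with test chemical, 7-point series of 125 nM–100 uM final, in triplicate biological runs. Vehicle DMSO; dichlone as positive control over 8 concentrations.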
compound,measurement,setting,value
c1ccc2cc3ccccc3cc2c1,AC50,[1],0.003 µM (active)
same,AC50,[2],0.003 µM (active)
same,outcome,[3],inactive
same,outcome,[4],inactive
same,AC50,[5],0.0075 µM (active)
COc1cc2c(c(OC)c1OC)-c1ccc(OC)c(=O)cc1[C@@H](NC(C)=O)CC2,outcome,[6],inactive
same,outcome,[7],inactive
same,outcome,[8],inactive
same,outcome,[9],inactive
same,outcome,[1],inactive
same,outcome,[2],inactive
same,outcome,[3],inactive
same,outcome,[4],inactive
same,outcome,[10],inactive
same,AC50,[5],34 µM (active)
Cn1c(=O)c2[nH]cnc2n(C)c1=O,outcome,[1],inactive
same,outcome,[2],inactive
same,outcome,[3],inactive
same,outcome,[4],inactive
same,outcome,[5],inactive
CCCCCCCC1CCC(=O)O1 (centres undefined),AC50,[11],46.4 µM (active)
same,outcome,[12],inactive
same,outcome,[13],inactive
same,outcome,[1],inactive
same,outcome,[2],inactive
same,outcome,[3],inactive
same,outcome,[4],inactive
same,outcome,[10],inactive
same,outcome,[5],inactive
CCc1ccc(O)c(C(C)(C)C)c1,outcome,[11],inactive
same,outcome,[12],inactive
same,outcome,[13],inactive
same,outcome,[14],inactive
same,AC50,[1],0.679 µM (active)
same,AC50,[2],0.672 µM (active)
same,outcome,[3],inactive
same,outcome,[4],inactive
same,outcome,[10],inactive
same,AC50,[5],1.03 µM (active)
C=CCc1cc(S(=O)(=O)c2ccc(O)c(CC=C)c2)ccc1O,AC50,[7],84 µM (active)
same,outcome,[8],inactive
same,outcome,[9],inactive
same,AC50,[11],12.3 µM (active)
same,AC50,[12],8.67 µM (active)
same,outcome,[13],inactive
same,outcome,[14],inactive
same,outcome,[1],inactive
same,outcome,[2],inactive
same,outcome,[3],inactive
same,outcome,[4],inactive
same,outcome,[5],inactive
Cc1ncc([C@@H](CCCCCCc2ccc3c(n2)NCCC3)CC(=O)O)cn1,outcome,[1],inactive
same,outcome,[2],inactive
same,AC50,[3],0.0626 µM (active)
same,AC50,[4],1.6 µM (active)
same,AC50,[10],0.321 µM (active)
same,outcome,[5],inactive
CCCCC(CC)C(=O)OCCOCCOCCOC(=O)C(CC)CCCC (centres undefined),outcome,[6],inactive
same,outcome,[7],inactive
same,outcome,[8],inactive
same,outcome,[9],inactive
same,outcome,[1],inactive
same,outcome,[2],inactive
same,outcome,[3],inactive
same,outcome,[4],inactive
same,outcome,[10],inactive
same,outcome,[5],inactive
CCCCOC(=O)c1ccccc1,outcome,[6],inactive
same,outcome,[7],inactive
same,outcome,[9],inactive
same,outcome,[3],inactive
same,outcome,[4],inactive
same,outcome,[10],inactive
O=C(O)c1cccc(C[C@@H]2COc3ccc(OCc4nc5cc(F)ccc5s4)cc3[C@@H]2O)c1,outcome,[11],inactive
same,AC50,[12],25 µM (active)
same,outcome,[13],inactive
same,outcome,[14],inactive
same,outcome,[3],inactive
same,outcome,[4],inactive
